± gives the standard deviation of the averaged measurements.
Test system: DLD1
Experiment: TCF/Wnt firefly luciferase reporter signal relative to plate median (fraction of plate median); higher = higher Wnt reporter signal
Settings: 5 µM; treatment time 24 h; reporter: 7TFP
How it was run: (§1)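 Stable lentiviral TCF/Wnt firefly luciferase reporters (7TFP or TCF4/Wnt) were present in the colorectal cancer cell lines used. These cells received library compounds at a final 5 µM for 24 h, and parallel plates were read for firefly luciferase or CellTiterGlo luminescence. Each well was normalised to the plate median, and the value reported is the mean of two independent replicates.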

Row | Structure (SMILES) | TCF/Wnt firefly luciferase reporter signal
1 | C[C@]12C=CC(=O)C=C1CC[C@H]1[C@@H]3C[C@@H](O)[C@](O)(C(=O)CO)[C@@]3(C)C[C@H](O)[C@@]12F | 0.951 ± 0.069
2 | CC(C)=CCc1cccc2c(C[C@@H]3NC(=O)[C@H](C)NC3=O)c[nH]c12 [Terezine D] | 1.12 ± 0.31
3 | C#C[C@]1(O)CC[C@H]2[C@@H]3CCc4cc(O)ccc4[C@H]3CC[C@@]21C | 1.08 ± 0.078
4 | C=C(C)[C@@H]1CC=C(C(=O)O)CC1 | 1.11 ± 0.17
5 | CN(C)CCOC(=O)C(c1ccccc1)C1(O)CCCC1 (stereo not given) | 1.12 ± 0.12

Test system: SW480
Experiment: as above
Settings: 5 µM; treatment time 24 h; reporter: 7TFP
How it was run: as §1

Row | Structure (SMILES) | TCF/Wnt firefly luciferase reporter signal
6 | CN1CCC(=C2c3ccccc3Sc3ccccc32)CC1 | 0.944 ± 0.071
7 | CC(C)c1c(O)c(-c2cc3c(c(C(C)C)c2O)CCC2C(C)(C)CCC[C@]32C)cc2c1CCC1C(C)(C)CCC[C@]21C (stereo not given in full) | 1.09 ± 0.014
8 | CC(C)CCC[C@@H](C)[C@H]1CC[C@H]2[C@@H]3CC=C4C[C@@H](O)CC[C@]4(C)[C@H]3CC[C@]12C | 1.04 ± 0.042
9 | O=c1occ(C(O)CO)c2cccc(O)c12 (stereo not given) [Oospoglycol] | 1.01 ± 0.15
10 | O=C(NC(Cc1cc(=O)[nH]c2ccccc12)C(=O)O)c1ccc(Cl)cc1 (stereo not given) | 0.818 ± 0.069
11 | NC[C@@H]1O[C@@H](O[C@H]2[C@H](O)[C@@H](O[C@H]3O[C@H](CO)[C@@H](O)[C@H](N)[C@H]3O)[C@H](N)C[C@@H]2N)[C@@H](O)[C@H](O)[C@H]1O | 0.988 ± 0.031
12 | O=C1C=C2CC3(O)COc4c(ccc(O)c4O)C3=C2C=C1O (stereo not given) | 1.05
13 | CC[C@H](CC[C@@H](C)[C@H]1CC[C@H]2[C@@H]3CC=C4C[C@@H](O)CC[C@]4(C)[C@H]3CC[C@]12C)C(C)C [beta-SITOSTEROL] | 1.02 ± 0.035
14 | CCCCCC(=O)O[C@]1(C(C)=O)CC[C@H]2[C@@H]3CCC4=CC(=O)CC[C@]4(C)[C@H]3CC[C@@]21C | 1.04 ± 0.021
15 | CCCCC/C=C/CCC(=O)N[C@H]1[C@H](Oc2c3cc4cc2Oc2ccc(cc2Cl)[C@@H](O[C@@H]2O[C@H](CO)[C@@H](O)[C@H](O)[C@H]2NC(C)=O)[C@@H]2NC(=O)[C@H](NC(=O)[C@@H]4NC(=O)[C@H]4NC(=O)C(Cc5ccc(c(Cl)c5)O3)NC(=O)[C@H](N)c3ccc(O)c(c3)Oc3cc(O)cc4c3)c3ccc(O)c(c3)-c3c(OC4O[C@H](CO)[C@@H](O)[C@H](O)[C@@H]4O)cc(O)cc3[C@@H](C(=O)O)NC2=O)O[C@H](CO)[C@@H](O)[C@@H]1O (stereo not given in full) [TEICOPLANIN [A(2-1) shown]] | 1 ± 0.04
16 | CN(C)c1ccc(C(=C2C=CC(=[N+](C)C)C=C2)c2ccc(N(C)C)cc2)cc1 | 0.465 ± 0.012
17 | CC1CC2C3CCC4=CC(=O)C=CC4(C)C3(F)C(O)CC2(C)C1C(=O)CO (stereo not given) | 1.04 ± 0.057
18 | NNCCc1ccccc1 | 1.22 ± 0.014
19 | CCOC(=O)[N-]c1c[n+](N2CCOCC2)no1 | 1.11 ± 0.078
20 | COC(=O)c1c(C)cc(O)cc1O | 0.984 ± 0.11
21 | CC(=O)O[C@@H]1CC2C(C)(C)[C@H](O)CC[C@]2(C)C2CC[C@@]3(C)[C@H](c4ccoc4)OC(=O)C4OC43[C@@]21C (stereo partly drawn) [alpha-DIHYDROGEDUNOL] | 0.954 ± 0.025
22 | CCOC(=O)[C@@](C)(N)Cc1ccc(O)c(O)c1 | 1.07 ± 0.064
23 | CC(C)CCCC(C)C1CCC2C3=CCC4CC(O)CCC4(C)C3CCC21C (stereo not given) | 0.897 ± 0.12
24 | NC(=O)NCCC[C@H](N)C(=O)O | 0.864 ± 0.083
25 | CCCC(=O)Nc1ccc(OCC(O)CNC(C)C)c(C(C)=O)c1 (stereo not given) | 1.01 ± 0.035

Row | Structure (SMILES) | TCF/Wnt firefly luciferase reporter signal
26 | CC(=O)C1=C(O)C=C2Oc3c(C(C)=O)c(O)c(C)c(O)c3C2(C)C1=O (stereo in doubt) | 0.973 ± 0.052
27 | CCc1c(O)cc(C(C)CC)oc1=O (stereo not given) [Germicidin] | 1.06 ± 0.09
28 | CS(=O)(=O)CCCCN=C=S | 0.867 ± 0.12
29 | COc1c(N2C[C@@H]3CCCN[C@@H]3C2)c(F)cc2c(=O)c(C(=O)O)cn(C3CC3)c12 | 1 ± 0.013
30 | COc1cc2c(cc1OC)-c1c(oc3cc(O)cc(O)c3c1=O)CO2 | 1.03 ± 0.035
31 | Cn1c(=O)[nH]c(=O)c2[nH]cnc21 | 1.16 ± 0.042
32 | NC(=O)NO | 1.03 ± 0.12
33 | C[C@H]1COc2c(N3CCN(C)CC3)c(F)cc3c(=O)c(C(=O)O)cn1c23 | 1.04 ± 0.093
34 | CCN(CCCc1ccccc1)CCCc1ccccc1 | 0.916 ± 0.055
35 | OC[C@H]1O[C@@](CO)(O[C@H]2O[C@H](CO)[C@@H](O)[C@H](O)[C@H]2O)[C@@H](O[C@H]2O[C@H](CO)[C@@H](O)[C@H](O)[C@H]2O)[C@@H]1O | 0.989 ± 0.073
36 | C[C@@H]1C[C@H]2[C@@H]3CCC4=CC(=O)C=C[C@]4(C)[C@@]3(F)[C@@H](O)C[C@]2(C)[C@@]1(O)C(=O)COP(=O)(O)O | 0.906 ± 0.0014
37 | CC(=O)O[C@]1(C(C)=O)CC[C@H]2[C@@H]3C=C(C)C4=CC(=O)CC[C@]4(C)[C@H]3CC[C@@]21C | 1 ± 0.04
38 | CC(=O)O[C@@H]1CC2C(C)(C)[C@H](O)C[C@H](O)[C@@]2(C)C2CC[C@]3(C)C(=CC(=O)O[C@@H]3c3ccoc3)[C@]21C (stereo not given in full) | 0.948 ± 0.088
39 | CN(C)c1ccc(O)c2c1C[C@H]1C[C@H]3[C@H](N(C)C)C(O)=C(C(N)=O)C(=O)[C@@]3(O)C(O)=C1C2=O | 1.08 ± 0.085
40 | Cc1cc(/C=C/c2ccc3cc(N(C)C)ccc3[n+]2C)c(C)n1-c1ccccc1 | 0.588 ± 0.085
41 | C[C@]12C=CC(=O)C=C1CC[C@H]1[C@@H]3C[C@@H](O)[C@](O)(C(=O)CO)[C@@]3(C)C[C@H](O)[C@@]12F | 0.89 ± 0.15
42 | CC(C)=CCc1cccc2c(C[C@@H]3NC(=O)[C@H](C)NC3=O)c[nH]c12 [Terezine D] | 0.92 ± 0.0099
43 | C#C[C@]1(O)CC[C@H]2[C@@H]3CCc4cc(O)ccc4[C@H]3CC[C@@]21C | 1.04 ± 0.021
44 | C=C(C)[C@@H]1CC=C(C(=O)O)CC1 | 1.055 ± 0.0071
45 | CN(C)CCOC(=O)C(c1ccccc1)C1(O)CCCC1 (stereo not given) | 1.05 ± 0.12

Reference: the supplement of paper PMC6522484
